# An excerpt weighted towards active compounds, which were near 2.6% of everything screened.
# OvCa metastasis = inhibitors of ovarian cancer cell adhesion and invasion in omental model; SKOV3ip1-GFP adhesion/invasion on 3D omental model, fluorescence; Potency, µM (doses to about 45.8 µM), for the others: at the top dose activity change, negative = inhibition, usual class: inhibitors; actives 0.1% (n = 46,000); AID 1963576;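 further: potency means the concentration at half of the fitted maximal effect; plate controls were DMSO wells for no effect and tomatine positive control wells for full effect; nearly all actives have a fitted effect of over 65% in size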
#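 Primary human omental fibroblast/mesothelial 3D culture pre-formed 48 h. SKOV3ip1-GFP cells added with compounds (0.36-46 umol/L), incubated 2 h RT/16 h 37 C, fixed; GFP cells quantified at 488/509 nm.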
# pS6 MEF inh = inhibitors of mTORC1 signaling in Tsc2-/- p53-/- MEF cells; Tsc2-/- p53-/- MEF, phospho-rpS6 immunofluorescence/PI, 24 h; Potency, µM (doses to about 38.3 µM), without a hit: at the top dose activity change, negative = inhibition, usual class: inhibitors; actives 0.78% (n = 44,000);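 further: potency means the concentration at half of the fitted maximal effect; plate controls were DMSO for no effect and rapamycin for full effect; nearly all actives have a fitted effect of over 50% in size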
#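 Plate MEFs (Tsc2-/-, p53-/-, empty vector) in DMEM/10% FBS; after 24 h add compound, incubate 24 h at 37 degree Celsius; fix in PFA/TX-100, block, stain phospho-rpS6 and 10 uM PI; scan at 488 nm; report % positive cells.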
# GALC G270D act = galactocerebrosidase G270D activity enhancement, cell-based; AID 1159614; 145M-Twi-hGALC-G270D cells, HMU-beta-Gal fluorescence, 48 h; actives 0.1% (n = 45,000); Potency, µM (highest dose often 57.5 µM), usual class: activators; P54803; further: potency means the concentration at half of the fitted maximal effect; 0% is about no effect; nearly all actives have a fitted effect of over 65% in size
#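 qHTS, 1536-well; 145M-Twi-hGALC-G270D cells (WT line also made) in DMEM/F12 + 10% FBS; compound incubation on live cells; HMU-β-gal 0.1 mM final, pH 5.2, NaTC; carbonate stop; fluorescence increase = enhanced residual activity.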
# PMP22 txn = modulators of PMP22 gene transcription in S16 Schwann cells; S16 Pmp22-F2sN Schwann cells, FLuc/NLuc coincidence luminescence, 24 h; Potency, µM (doses to about 57.5 µM), for the others: at the top dose activity change, negative = inhibition, usual class: inhibitors; actives 2% (n = 43,000); AID 1508649; active means clear falling dose curves in both reporters; inconclusive means both reporters move, but less clearly or upward; inactive means either reporter flat; the % is the NLuc reporter signal; further: potency means the concentration at half of the fitted maximal effect; on the % scale 0 is the no-effect control and ±100 the full control effect
#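 Schwann cells carrying the coincidence reporter were exposed to library compounds for 24 h at 37C, then lysed and read for FLuc and, after quenching, NLuc luminescence on a CCD imager.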
# S16 viability = toxic to S16 Pmp22-F2sN Schwann cells | S16 Pmp22-F2sN Schwann cells viability, CellTiter-Glo, 24 h | Potency, µM (highest dose often 57.5 µM), for the others: top-dose activity change, negative = cytotoxicity, actives largely listed as cytotoxic | actives 0.48% (n = 43,000); further: potency means the concentration at half of the fitted maximal effect; on the % scale 0 is the no-effect control and ±100 the full control effect; nearly all actives have a fitted effect of over 65% in size
#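 CellTiter-Glo counter-screen, qHTS, 1536-well. Cells: S16(c9) Pmp22-F2sN, 500-1,000/well in DMEM + 10% FBS. Cpd 23 nL pin transfer, 24 h, 37C/5% CO2. Read: luminescence, CCD imager.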
# NLuc sat counter = counter-screen for PMP22 expression modulators: NanoLuc inhibition, saturating substrate; Secreted NLuc enzyme (filtered S16 cell medium), Nano-Glo luminescence; shares compounds with PMP22 txn; actives 4% (n = 690); AID 1508638; Potency, µM (top dose mostly 57.5 µM), for inactives: top-dose activity change, negative = inhibition, hits mostly inhibitors; further: potency means the concentration at half of the fitted maximal effect; on the % scale 0 is the no-effect control and ±100 the full control effect
# NLuc Km ctr = counter-screen for PMP22 expression modulators: NanoLuc inhibition at Km. shares compounds with PMP22 txn. secreted NLuc enzyme, coelenterazine luminescence, Km conditions. Potency, µM (highest dose often 57.5 µM), inactives show at the top dose activity change, negative = inhibition, actives largely listed as inhibitors. actives 5% (n = 690). AID 1508639; further: potency means the concentration at half of the fitted maximal effect; on the % scale 0 is the no-effect control and ±100 the full control effect
# FLuc counter = counter-screen for PMP22 expression modulators: firefly luciferase inhibition; shares compounds with PMP22 txn; purified P. pyralis FLuc, luminescence, 10 min; Potency, µM (series often up to 57.5 µM), without a hit: at the highest dose activity, negative = inhibition, most hits filed as inhibitors; 690 tested, under 10 active; AID 1508640; further: % of control where 0% means no effect
# Target sequence (P08659 whole entry, looked up): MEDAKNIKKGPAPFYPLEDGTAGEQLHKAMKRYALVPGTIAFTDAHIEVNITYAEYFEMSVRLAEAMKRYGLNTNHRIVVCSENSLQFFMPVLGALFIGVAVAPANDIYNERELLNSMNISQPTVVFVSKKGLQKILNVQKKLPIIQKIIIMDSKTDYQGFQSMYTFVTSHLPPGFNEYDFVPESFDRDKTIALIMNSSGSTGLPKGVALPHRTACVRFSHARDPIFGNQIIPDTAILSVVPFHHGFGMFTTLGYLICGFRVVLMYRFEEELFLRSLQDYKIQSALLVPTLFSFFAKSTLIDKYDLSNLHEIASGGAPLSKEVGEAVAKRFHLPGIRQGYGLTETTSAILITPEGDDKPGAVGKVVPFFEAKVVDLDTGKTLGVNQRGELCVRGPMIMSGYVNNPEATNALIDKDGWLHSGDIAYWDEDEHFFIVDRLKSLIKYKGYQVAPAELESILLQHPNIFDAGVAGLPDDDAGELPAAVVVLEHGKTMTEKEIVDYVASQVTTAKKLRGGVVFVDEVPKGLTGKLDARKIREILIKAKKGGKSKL
# S16 F2sN tox cnf = confirmation of cytotoxicity in S16 Pmp22-F2sN Schwann cells (luciferase reporters placed in the Pmp22 gene); shares compounds with PMP22 txn; S16 Schwann cells viability, CellTiter-Glo ATP luminescence, 24 h; Potency, µM (series often up to 57.5 µM), for the others: at the highest dose activity change, negative = viability loss, most hits filed as cytotoxic; actives 7% (n = 690); AID 1508641; further: potency means the concentration at half of the fitted maximal effect; on the % scale 0 is the no-effect control and ±100 the full control effect
# PMP22 txn conf = confirmation of modulators of PMP22 gene transcription in S16 cells | shares compounds with PMP22 txn | S16 Schwann cells Pmp22-F2sN, dual luciferase, 24 h | Potency, µM (highest dose often 57.5 µM), for inactives: top-dose activity change, negative = inhibition, usual class: inhibitors | actives 22% (n = 690) | AID 1508646; active means clear falling dose curves in both reporters; inconclusive means both reporters move, but less clearly or upward; inactive means either reporter flat; the % is the FLuc reporter signal; further: potency means the concentration at half of the fitted maximal effect
# PMP22 prot conf = rat PMP22 protein level modulation, confirmatory; shares compounds with PMP22 txn; S16 Schwann cells Pmp22-HiBiT, luminescence, 48 h; Potency, µM (titrated, usually from 27.9 µM), inactives show top-dose activity change, negative = inhibition, usual class: inhibitors; 95 tested, under 10 active
# Target sequence (P25094 whole entry, looked up): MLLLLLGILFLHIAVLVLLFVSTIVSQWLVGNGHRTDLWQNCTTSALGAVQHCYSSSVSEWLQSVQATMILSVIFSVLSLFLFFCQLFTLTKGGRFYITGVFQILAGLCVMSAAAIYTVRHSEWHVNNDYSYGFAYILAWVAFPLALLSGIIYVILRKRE
# * hit, by the source's call; i = inactive; ? = inconclusive; . = not tested or not shown. Unless noted, the call rests on the fitted dose curve; in most records, active means well fitted curve in the direction sought with a large enough effect; inconclusive means small, poorly fitted or top-dose-only effect, or another doubt; inactive means no such curve, though single readings can be large; an effect the other way counts as inactive or inconclusive.
SMILES,OvCa metastasis,pS6 MEF inh,GALC G270D act,PMP22 txn,S16 viability,NLuc sat counter,NLuc Km ctr,FLuc counter,S16 F2sN tox cnf,PMP22 txn conf,others
Oc1ccccc1Nc1nc2ccccc2n2nnnc12,i,-4%,i,?,9%,.,.,.,.,.,
O=C(NCCc1ccccc1)c1c[nH]c2ccc(S(=O)(=O)Nc3ccc(F)cc3F)cc2c1=O,-5%,6%,i,-34%,2%,.,.,.,.,.,
Cc1ccc(C)c(Nc2nn3c(=O)c4ccc(C(=O)NCc5cccs5)cc4nc3s2)c1,-9%,?,i,13µM*,?,-13%,?,-1%,?,?,
C/C(=C(/OCCOc1ccc(Cl)cc1)c1ccc(Cl)cc1Cl)n1ccnc1,.,.,i,.,.,.,.,.,.,.,
Cc1cc(OCCCc2c(C(=O)O)n(Cc3cccnc3)c3c(-c4c(COc5ccc(N6CCN([S+](C)(=O)[O-])CC6)cc5)nn(C)c4C)cccc23)cc(C)c1Cl,-3%,.,.,.,.,.,.,.,.,.,
Cc1cccc(NC(=O)c2cnn(-c3ccccc3)c2-n2cccc2)c1C,-3%,1%,i,13µM*,-19%,19µM*,15µM*,0%,-21%,-24%,
CC(C)=CCCC(C)=CCCC(C)=CCSc1ccccc1C(=O)O,-15%,.,.,.,.,.,.,.,.,.,
CCc1ccc(-c2[nH]nc3nc(-c4cc(OC)ccc4OC)cc(C(=O)O)c23)cc1,-16%,?,i,9%,-1%,.,.,.,.,.,
Cc1ccc(NC(=O)CSc2nc3ccccc3nc2Cc2ccccc2)c(C)c1,-3%,0%,i,9.5µM*,-3%,-4%,-3%,-1%,17%,?,
Cc1ccccc1OCC(=O)Nc1ccccc1C(=O)OCc1cc(=O)n2nc(C3CC3)sc2n1,0%,4%,i,2.5µM*,5%,-8%,4%,-1%,-3%,-20%,
O=S(=O)(c1ccc(OC(F)(F)F)cc1)N1CCC(c2nc3ccccc3s2)CC1,-3%,3%,i,1%,4%,.,.,.,.,.,
COc1ccc(C)cc1NC(=O)C(=O)NCC1(c2ccccc2)CCCC1,0%,2%,i,-31%,-22%,.,.,.,.,.,
COc1cccc(NS(=O)(=O)c2cc(-c3cnc(C4CC4)o3)ccc2C)c1,i,-10%,i,8.5µM*,?,?,15µM*,7%,-7%,2.9µM*,
Cc1ccc(C)c(NC(=O)C2CCCN(S(=O)(=O)c3c(C)noc3/C=C/N(C)C)C2)c1 (centres undefined),-17%,-26%,i,?,3%,?,?,3%,-6%,-5%,
Fc1ccc(F)c(Nc2c3c(nc4ccc(Cl)cc24)CCC3)c1,i,2%,i,19µM*,-10%,?,?,3%,-2%,-31%,
CCOc1ccc(OCC)c(NC(=O)c2nnn(Cc3cc(Br)ccc3OC)c2N)c1,i,4%,i,-16%,15%,.,.,.,.,.,
O=C(NCCc1ccccc1)c1c[nH]c2ccc(S(=O)(=O)Nc3ccccc3F)cc2c1=O,1%,-9%,i,?,-7%,-22%,-18%,-14%,-17%,-10%,
COc1ccccc1CNC(=O)Cn1c(=O)ccc2cc(S(=O)(=O)N3CCC(C)CC3)ccc21,i,?,i,-17%,-1%,.,.,.,.,.,
CCOC(=O)N1CCN(Cc2nc3cc([N+](=O)[O-])ccc3n2C(C)C)CC1,-11%,-17%,i,?,-17%,-5%,0%,3%,?,-5%,
O=C(C=Cc1ccc(CN(CCO)CCc2c[nH]c3ccccc23)cc1)NO,-2%,.,.,.,.,.,.,.,.,.,
CCOC(=O)c1c(NC(=O)c2ccc(S(=O)(=O)N3CCC(C)CC3)cc2)sc2c1CCN(C)C2,?,15µM*,i,18µM*,?,?,?,6%,?,18µM*,
OC[C@H]1O[C@@H](Oc2ccc(O)cc2)[C@H](O)[C@@H](O)[C@H]1O,11%,.,.,.,.,.,.,.,.,.,
N#Cc1c(O)c2c(-c3ccc(-c4ccccc4O)cc3)csc2[nH]c1=O,-12%,.,.,.,.,.,.,.,.,.,
Cc1ccc(NC(=O)c2cccc(C(C)(C)C#N)c2)cc1Nc1ccc2ncn(C)c(=O)c2c1,55%,.,.,.,.,.,.,.,.,.,
Cc1ccccc1-n1c(SCC(=O)c2ccccc2)nnc1-c1ccc(F)cc1,-7%,?,i,18µM*,?,1.4µM*,1.7µM*,4%,-4%,?,
COc1ccc(NC(=O)C2CCN(S(=O)(=O)c3c(C)noc3/C=C/c3ccc(C)cc3)CC2)cc1Cl,-9%,2%,i,-19%,6%,.,.,.,.,.,
Cc1cccc(N(C)C(=S)Oc2ccc3c(c2)C2CCC3C2)c1 (centres undefined),.,.,i,.,.,.,.,.,.,.,
COc1ccc(CN2CCN(Cc3cc(=O)oc4cc(C)ccc34)CC2)c(OC)c1OC,i,?,i,17µM*,?,-15%,5%,3%,-28%,-21%,
O=C(NC1CCN(Cc2ccccc2)CC1)c1ccc(Cn2c(=O)c3ccccc3n(Cc3ccccc3)c2=O)cc1,i,-8%,i,-32%,6%,.,.,.,.,.,

# High-throughput results: PubChem BioAssay, National Center for Advancing Translational Sciences (NCATS)
